From PubChem BioAssay (EPA / NIEHS)
Values joined by “and” are separate entries in the source; they are usually repeats but may differ in a detail not shown here. Equal values may be shown once. Inconclusive results are not listed. Some structures have more than one record in an assay (separate samples or runs), and their calls can disagree. Active and inactive are the calls of the source. How the source made its calls, unless noted: active means hit-call score of the fitted dose curve at least 0.9, where 1 is the maximum; inconclusive means response in the unintended direction; inactive means score below 0.9.

Legend:
[1] = target: Estrogen receptor beta (Homo sapiens) (UniProt Q92731); test: OT_ER_ERbERb_1440: Odyssey Thera (OT) 24-hour HEK293T Protein-Complementation Assay for Estrogen Receptor-beta/-beta Homodimer (AID 2283380);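 further: scored as signal increase over DMSO baseline for both agonists and antagonists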
Sequence of Estrogen receptor beta (Homo sapiens) (Q92731 whole entry, looked up, the tested form may be a part): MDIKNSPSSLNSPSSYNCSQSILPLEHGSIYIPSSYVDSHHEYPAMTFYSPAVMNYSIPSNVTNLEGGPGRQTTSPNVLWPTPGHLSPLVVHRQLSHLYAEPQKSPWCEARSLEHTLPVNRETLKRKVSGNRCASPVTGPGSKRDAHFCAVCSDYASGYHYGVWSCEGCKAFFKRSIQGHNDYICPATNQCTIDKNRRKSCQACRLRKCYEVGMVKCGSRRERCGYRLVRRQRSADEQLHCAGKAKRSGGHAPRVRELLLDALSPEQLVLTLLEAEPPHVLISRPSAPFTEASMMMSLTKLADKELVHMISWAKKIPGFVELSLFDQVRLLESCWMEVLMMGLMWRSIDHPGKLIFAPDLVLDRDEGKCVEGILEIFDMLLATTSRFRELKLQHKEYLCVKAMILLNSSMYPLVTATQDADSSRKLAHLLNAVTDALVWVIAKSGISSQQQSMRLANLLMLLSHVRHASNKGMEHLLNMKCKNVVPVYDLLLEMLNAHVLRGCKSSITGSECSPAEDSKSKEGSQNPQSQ
Outline: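 HEK293T cells stably expressing ER beta LBD (aa 310-547) homodimer fragment-complementation reporter, dosed 24 h. Cells formaldehyde-fixed, Draq5-stained; gain in nuclear (agonist) or nuclear plus cytoplasmic (antagonist) fluorescence versus DMSO read by laser scanning cytometry.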

[2] = target: Estrogen receptor (Homo sapiens) (UniProt P03372); test: OT_ERa_GFPERaERE_0480: Odyssey Thera (OT) 8-hour HeLa Transcription Induction Assay for Estrogen Receptor (AID 2283381; active means hit-call score of the fitted dose curve at least 0.9, where 1 is the maximum; inactive means score below 0.9)
Sequence of Estrogen receptor (Homo sapiens) (P03372 whole entry, looked up): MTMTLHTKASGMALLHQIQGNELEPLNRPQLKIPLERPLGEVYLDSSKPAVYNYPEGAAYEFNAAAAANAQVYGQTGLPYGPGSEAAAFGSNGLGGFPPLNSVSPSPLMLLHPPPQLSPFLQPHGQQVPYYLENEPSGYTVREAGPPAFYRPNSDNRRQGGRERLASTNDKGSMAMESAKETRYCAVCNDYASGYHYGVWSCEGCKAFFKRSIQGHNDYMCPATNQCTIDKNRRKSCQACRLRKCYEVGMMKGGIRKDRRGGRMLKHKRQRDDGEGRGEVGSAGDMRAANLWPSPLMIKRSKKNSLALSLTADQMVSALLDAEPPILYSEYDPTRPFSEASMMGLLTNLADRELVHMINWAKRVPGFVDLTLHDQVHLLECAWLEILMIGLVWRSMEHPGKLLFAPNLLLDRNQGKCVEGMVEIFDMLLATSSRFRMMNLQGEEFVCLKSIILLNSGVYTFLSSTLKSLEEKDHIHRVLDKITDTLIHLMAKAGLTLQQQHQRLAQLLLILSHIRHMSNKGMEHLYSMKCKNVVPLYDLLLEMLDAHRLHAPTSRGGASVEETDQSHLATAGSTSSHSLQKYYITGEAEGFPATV
Outline: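 Cells (HeLa) receive compound; after 8 h, reporter fluorescence is imaged and quantified by high-content analysis. Gain-of-signal relative to DMSO gives the endpoint.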

[3] = target: Estrogen receptor (Homo sapiens) (UniProt P03372); test: OT_ERa_GFPERaERE_0120: Odyssey Thera (OT) 2-hour HeLa Transcription Induction Assay for Estrogen Receptor (AID 2283382)
Outline: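 Measures ESR1 pathway reporter gain-of-signal in HeLa cells after a 2-hour treatment, detected as fluorescent protein induction by microscopy, DMSO as baseline.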

[4] = target: Retinoic acid receptor RXR-alpha (Homo sapiens) (UniProt P19793); test: OT_NURR1_NURR1RXRa_0480: Odyssey Thera (OT) 8-hour HEK293T Protein Complementation Assay for Nurr1/retinoid X receptor (RXR) (AID 2283385)
Sequence of Retinoic acid receptor RXR-alpha (Homo sapiens) (P19793 whole entry, looked up, the tested form may be a part): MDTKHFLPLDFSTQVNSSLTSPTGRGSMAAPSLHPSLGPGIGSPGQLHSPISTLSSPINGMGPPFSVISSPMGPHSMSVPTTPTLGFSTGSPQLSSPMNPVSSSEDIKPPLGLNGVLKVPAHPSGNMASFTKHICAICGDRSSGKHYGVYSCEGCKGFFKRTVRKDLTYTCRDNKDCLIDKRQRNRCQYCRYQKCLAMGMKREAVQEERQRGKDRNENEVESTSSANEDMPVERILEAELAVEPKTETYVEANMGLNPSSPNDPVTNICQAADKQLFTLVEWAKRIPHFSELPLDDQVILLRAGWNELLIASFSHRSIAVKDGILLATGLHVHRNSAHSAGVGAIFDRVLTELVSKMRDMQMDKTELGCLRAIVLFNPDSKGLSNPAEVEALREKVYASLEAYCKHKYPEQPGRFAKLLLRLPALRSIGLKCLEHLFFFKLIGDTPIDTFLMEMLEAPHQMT
Outline: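 Compounds are applied to HEK293T cells carrying Nurr1 and RXRα linked to reporter fragments. After 8 h, fluorescence intensity reports heterodimer formation, with DMSO as baseline.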

[5] = target: Retinoic acid receptor RXR-alpha (Homo sapiens) (UniProt P19793); test: OT_NURR1_NURR1RXRa_1440: Odyssey Thera (OT) 24-hour HEK293T Protein Complementation Assay for Nurr1/retinoid X receptor (RXR) (AID 2283386)
Outline: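 Measured as fluorescence from a reconstituted split reporter, this 24 h HEK293T complementation assay scores compound-induced gain of Nurr1/RXRα association relative to DMSO.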

[6] = target: Peroxisome proliferator-activated receptor gamma (Homo sapiens) (UniProt P37231); test: OT_PPARg_PPARgSRC1_0480: Odyssey Thera (OT) 8-hour Protein-Complementation Assay for Peroxisome Proliferator-activated Receptor Gamma / SRC-1 Co-activator (AID 2283387)
Sequence of Peroxisome proliferator-activated receptor gamma (Homo sapiens) (P37231 whole entry, looked up, the tested form may be a part): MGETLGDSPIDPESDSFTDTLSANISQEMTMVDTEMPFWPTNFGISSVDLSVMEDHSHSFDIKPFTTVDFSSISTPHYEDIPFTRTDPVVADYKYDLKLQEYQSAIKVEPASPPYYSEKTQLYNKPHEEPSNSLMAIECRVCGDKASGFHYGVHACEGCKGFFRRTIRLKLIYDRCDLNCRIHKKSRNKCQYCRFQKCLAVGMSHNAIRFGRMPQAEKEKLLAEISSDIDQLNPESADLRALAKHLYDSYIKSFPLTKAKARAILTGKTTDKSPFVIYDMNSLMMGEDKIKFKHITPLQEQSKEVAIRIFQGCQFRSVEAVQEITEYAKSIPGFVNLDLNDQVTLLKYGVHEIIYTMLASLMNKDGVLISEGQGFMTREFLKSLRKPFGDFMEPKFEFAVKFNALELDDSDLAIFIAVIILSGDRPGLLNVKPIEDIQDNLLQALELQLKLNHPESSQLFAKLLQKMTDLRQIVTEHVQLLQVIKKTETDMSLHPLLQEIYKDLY
Outline: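 Protein-fragment complementation in HEK293T: Venus YFP halves (residues 1-158, 159-239, mutated to IFP1/IFP2) fused to PPARg/SRC-1. 8 h exposure; N/C ratio at 488 nm; DMSO negative control.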

[7] = target: Peroxisome proliferator-activated receptor gamma (Homo sapiens) (UniProt P37231); test: OT_PPARg_PPARgSRC1_1440: Odyssey Thera (OT) 24-hour Protein-Complementation Assay for Peroxisome Proliferator-activated Receptor Gamma/ SRC-1 Co-activator (AID 2283388)
Outline: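 HEK293T transiently transfected with PPARg/SRC-1 split-Venus YFP fusions 48 h before dosing, then treated 24 h at 37C. Fixed cells imaged; nuclear/cytoplasmic 488 nm fluorescence ratio, gain of signal versus DMSO.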

[8] = read-out: Tumor necrosis factor receptor superfamily member 6 (Homo sapiens) (UniProt P25445); test: LTEA_HepaRG_FAS: Life Technologies and Expression Analysis (LTEA) Assay for Fas cell surface death receptor (FAS) using HepaRG (AID 2283447; active means hit-call score of the fitted dose curve at least 0.9, where 1 is the maximum; inactive means score below 0.9); details: mRNA level, 48 h; actives raise or lower the signal
Outline: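 Differentiated HepaRG cells in serum-free induction medium were exposed 48 h to 8 half-log concentrations up to 100 uM in 0.5% DMSO, in duplicate. FAS mRNA was measured by qRT-PCR normalised to ACTB, GAPDH and POLR2A; bidirectional fit versus DMSO.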

[9] = target: Bile acid receptor (Homo sapiens) (UniProt Q96RI1); test: OT_FXR_FXRSRC1_0480: Odyssey Thera (OT) 8-hour HEK293T Protein-Complementation Assay for Farnesoid X receptor/SRC-1 Co-activator (AID 2283383)
Sequence of Bile acid receptor (Homo sapiens) (Q96RI1 whole entry, looked up, the tested form may be a part): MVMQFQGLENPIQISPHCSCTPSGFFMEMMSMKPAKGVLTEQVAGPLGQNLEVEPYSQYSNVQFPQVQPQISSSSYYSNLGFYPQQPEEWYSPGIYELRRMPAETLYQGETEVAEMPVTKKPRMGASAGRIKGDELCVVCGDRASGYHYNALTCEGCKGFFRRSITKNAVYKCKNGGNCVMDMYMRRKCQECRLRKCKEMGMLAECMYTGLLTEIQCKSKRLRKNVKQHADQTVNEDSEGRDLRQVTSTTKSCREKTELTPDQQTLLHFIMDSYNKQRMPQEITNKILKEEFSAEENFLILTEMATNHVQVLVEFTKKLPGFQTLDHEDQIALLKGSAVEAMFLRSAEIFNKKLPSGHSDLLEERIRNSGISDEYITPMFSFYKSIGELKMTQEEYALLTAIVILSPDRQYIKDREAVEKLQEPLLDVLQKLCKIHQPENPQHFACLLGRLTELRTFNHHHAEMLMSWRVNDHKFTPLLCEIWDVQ
Outline: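 Co-activator recruitment to FXR was measured in living HEK293T cells, where interaction of the two fused partners restored an active fluorescent reporter. Signal gain after 8 h treatment was referenced to DMSO.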

[10] = CEETOX_H295R_11DCORT: CeeTox H295R High-throughput Steroidogenesis Assay for 11-Deoxycortisol (11DCORT) (AID 2283432; active means hit-call score of the fitted dose curve at least 0.9, where 1 is the maximum; inactive means score below 0.9); details: actives raise or lower the signal
Outline: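 Adrenal carcinoma line H295R, run per OECD 456 with minor changes, was forskolin-stimulated (10 uM, 48 h) before a 48 h chemical exposure at 0.1% DMSO. Secreted 11-deoxycortisol was quantified by HPLC-MS/MS.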

[11] = CEETOX_H295R_OHPROG: CeeTox H295R High-throughput Steroidogenesis Assay for OH-Progesterone (OHPROG) (AID 2283435; active means hit-call score of the fitted dose curve at least 0.9, where 1 is the maximum; inactive means score below 0.9); details: actives raise or lower the signal
Outline: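 Secreted 17alpha-hydroxyprogesterone is read by tandem MS from media of forskolin-primed H295R cells dosed with chemical for 48 h. Activity is fitted in both directions against DMSO baseline; cytotoxic concentrations are re-tested diluted.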

[12] = CEETOX_H295R_CORTIC: CeeTox H295R High-throughput Steroidogenesis Assay for Corticosterone (CORTIC) (AID 2283437; active means hit-call score of the fitted dose curve at least 0.9, where 1 is the maximum; inactive means score below 0.9;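 further: corticosterone secreted into medium quantified by mass spectrometry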); details: actives raise or lower the signal
Outline: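 H295R adrenal cells prestimulated 48 hours with 10 uM forskolin, then exposed 48 hours to chemical in 0.1% DMSO. Corticosterone in medium measured by HPLC-MS/MS after MTBE extraction; MTT viability in the same wells; bidirectional fit versus DMSO.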

[13] = CEETOX_H295R_CORTISOL: CeeTox H295R High-throughput Steroidogenesis Assay for Cortisol (AID 2283438; active means hit-call score of the fitted dose curve at least 0.9, where 1 is the maximum; inactive means score below 0.9;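 further: cortisol secreted into medium quantified by LC-MS/MS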); details: actives raise or lower the signal
Outline: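 Human adrenocortical H295R cells (passage ≤10) received test chemicals for 48 h after forskolin priming. Secreted cortisol was measured by LC-MS/MS.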

[14] = CEETOX_H295R_DOC: CeeTox H295R High-throughput Steroidogenesis Assay for DOC (AID 2283439; active means hit-call score of the fitted dose curve at least 0.9, where 1 is the maximum; inactive means score below 0.9); details: actives raise or lower the signal
Outline: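 Secreted DOC was quantified from H295R media by HPLC-MS/MS after 48 h chemical exposure following 48 h forskolin (10 uM) prestimulation. Values were fitted in both directions relative to DMSO, the negative control and baseline.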

[15] = CEETOX_H295R_ESTRADIOL: CeeTox H295R High-throughput Steroidogenesis Assay for Estradiol (AID 2283440; active means hit-call score of the fitted dose curve at least 0.9, where 1 is the maximum; inactive means score below 0.9;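 further: estradiol secreted into medium quantified by LC-MS/MS after dansyl derivatisation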); details: actives raise or lower the signal
Outline: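 H295R cells pre-stimulated 48 h with 10 uM forskolin, then exposed 48 h to chemical in 0.1% DMSO. Medium estradiol quantified by MTBE extraction, dansyl derivatisation and HPLC-MS/MS; bidirectional fit versus DMSO; MTT viability required >/=70%.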

[16] = CEETOX_H295R_ESTRONE: CeeTox H295R High-throughput Steroidogenesis Assay for Estrone (AID 2283441; active means hit-call score of the fitted dose curve at least 0.9, where 1 is the maximum; inactive means score below 0.9;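 further: estrone secreted into medium measured by LC-MS/MS after dansyl derivatization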); details: actives raise or lower the signal
Outline: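 H295R cells; 48 h forskolin (10 uM) prestimulation; 48 h compound exposure, 0.1% DMSO final. Medium estrone: MTBE extraction, dansyl derivatization, HPLC-MS/MS. Bidirectional fit vs DMSO.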

[17] = CEETOX_H295R_PROG: CeeTox H295R High-throughput Steroidogenesis Assay for Progesterone (PROG) (AID 2283442; active means hit-call score of the fitted dose curve at least 0.9, where 1 is the maximum; inactive means score below 0.9); details: actives raise or lower the signal
Outline: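 H295R adrenal cells prestimulated 48 h with 10 uM forskolin, then exposed 48 h to test chemical in 0.1% DMSO. Progesterone in medium quantified by HPLC-MS/MS after MTBE extraction; viability checked by MTT in same wells.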

Measured: AC50

CC(=O)OCCOCCOCCOC(C)=O
inactive: [1] | [2] | [3] | [4] | [5] | [6] | [7] | [8]

CCCCCCCCCCCC(=O)OC
inactive: [1] | [2] | [3] | [9] | [4] | [5] | [6] | [7] | [8]

O=C(O)CCCCC(=O)O
inactive: [1] | [2] | [3] | [9] | [4] | [5] | [6] | [7] | [8]

Cc1c(C(=O)O)c(O)cc2c1C(=O)c1c(O)c([C@@H]3O[C@H](CO)[C@@H](O)[C@H](O)[C@H]3O)c(O)c(O)c1C2=O
active: [4] 50 µM
inactive: [1] | [2] | [3] | [9] | [4] | [5] | [6] | [7] | [10] | [11] | [12] | [13] | [14] | [15] | [16] | [17] | [8]

Nc1nc(N)c2nc(CNc3ccc(C(=O)N[C@@H](CCC(=O)O)C(=O)O)cc3)cnc2n1
inactive: [1] | [2] | [3] | [9] | [4] | [5] | [8]

O=c1c(O)c(-c2ccc(O)c(O)c2)oc2cc(O)cc(O)c12
active: [1] 19.2 µM | [3] 23.4 µM
inactive: [2] | [4] | [5] | [6] | [7] | [8]

Cc1ccc(N(C)C)cc1
inactive: [1] | [2] | [3] | [4] | [5] | [6] | [7] | [8]

CCCCCCCCCCCCCCCC
inactive: [2] | [3] | [5] | [6] | [7] | [8]

Cc1oc(-c2ccccc2)nc1CCOc1cccc2c1ccn2CCC(=O)O
active: [6] 2.57 µM and 4.49 µM | [7] 3.58 µM and 2.88 µM | [8] 87.9 µM
inactive: [1] | [2] | [3] | [4]

CN1CCCC1=O
inactive: [1] | [2] | [3] | [5] | [6] | [7] | [8]

Oc1ccc2c(c1)OC[C@@H](N1CCC(O)(c3ccc(F)cc3)CC1)[C@H]2O
not listed: [5] | [9]
inactive: all other assays above
